# Hits are enriched below; roughly 3.5% of the tested compounds scored in any of these assays.
# TEAD-YAP inh – TEAD-YAP interaction inhibition; HEK-TIYL cells, TEAD-Gal4/YAP UAS-luciferase luminescence; inhibition, % at 9.12 µM; actives 1.4% (n = 640,000); AID 1259422; in the data active = inhibition above about 32%;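 also: 0% = median of test compound wells and 100% = reference inhibitor wells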
# MITF primary – blocks human microphthalmia-associated transcription factor | O75030 | AlphaScreen MITF homodimerization, bead proximity signal | inhibition, % at 2.6 µM | actives 0.91% (n = 650,000); in the data active = inhibition above about 50%;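 also: 0% = vehicle wells with protein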
# GPR151 ag – activators of human GPR151 | PathHunter beta-arrestin GPR151 cells, luminescence | Q8TDV0 | actives 1% (n = 650,000) | AID 1508602 | activation, % at 11.2 µM; in the data active = activation above about 4.9%;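 also: 0% = median of compound wells and 100% = cells with positive control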
# FBW7 activator – human FBW7 E3 ligase activation, primary screen; Q969H0; AlphaScreen FBW7–phospho-cyclin E peptide binding, activator screen; normalized activity (activation), % at 26.1 µM; actives 0.13% (n = 650,000); AID 1259310; in the data active = normalized activity above about 1.9%;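 also: purified mutant Fbw7 with reduced substrate affinity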
# Target sequence (Q969H0 whole entry, looked up): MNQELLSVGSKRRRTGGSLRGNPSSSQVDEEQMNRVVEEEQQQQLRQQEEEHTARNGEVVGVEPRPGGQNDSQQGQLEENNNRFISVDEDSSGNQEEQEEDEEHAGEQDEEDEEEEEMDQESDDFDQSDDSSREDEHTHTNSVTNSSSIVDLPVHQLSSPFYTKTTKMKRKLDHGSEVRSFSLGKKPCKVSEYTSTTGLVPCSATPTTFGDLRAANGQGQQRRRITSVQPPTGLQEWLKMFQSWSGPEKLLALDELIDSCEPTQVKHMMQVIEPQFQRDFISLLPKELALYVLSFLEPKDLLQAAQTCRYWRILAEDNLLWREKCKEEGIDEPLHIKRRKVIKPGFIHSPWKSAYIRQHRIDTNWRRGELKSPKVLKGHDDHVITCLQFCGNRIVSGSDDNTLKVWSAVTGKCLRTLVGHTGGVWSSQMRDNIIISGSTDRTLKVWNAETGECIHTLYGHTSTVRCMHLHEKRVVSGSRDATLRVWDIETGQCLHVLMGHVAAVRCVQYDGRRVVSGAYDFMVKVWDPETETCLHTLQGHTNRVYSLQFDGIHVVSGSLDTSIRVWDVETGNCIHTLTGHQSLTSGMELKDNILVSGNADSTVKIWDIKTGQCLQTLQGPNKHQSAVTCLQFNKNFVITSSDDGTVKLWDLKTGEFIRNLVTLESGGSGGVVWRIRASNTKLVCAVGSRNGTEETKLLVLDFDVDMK
# The depositor's hits bear a star; ! = a repeat was not active.
SMILES,TEAD-YAP inh,MITF primary,GPR151 ag,FBW7 activator
Cc1sc2ncnc(SCc3cc([N+](=O)[O-])cc4c3OCOC4)c2c1C,1.2,3.4,-1.0,0.1
CC(C)Oc1ccc(CC(=O)c2ccc(O)cc2O)cc1,66.3*,-3.3,-2.0,0.1
CCn1c(C)cc(/C=C/c2oc3ccccc3[n+]2CC)c1C,-5.5,19.5,-2.5,0.1
CS(=O)(=O)C1=NN2C(=N)/C(=C\c3ccc(Br)o3)C(=O)N=C2S1,-10.1,79.4*,2.5,-0.3
N#CC(C#N)=NNc1ccc2c(c1)OCO2,39.3*,-2.4,-1.0,0.1
Cc1ccc(-c2nn(CN3CCCc4ccccc43)c(=S)n2-c2ccccc2)cc1,48.7*,14.1,0.9,0.0
CCN(C(C)=O)C1=C(N2CCCC2)C(=O)c2ccccc2C1=O,84.3*,11.2,-1.6,0.2
CC(C)NC(=O)c1ccc(Cl)c([N+](=O)[O-])c1,2.3,1.8,1.2,0.0
Cc1ccc(C(=O)N/N=C/c2cc(Br)ccc2O)cn1,49.9*,83.8*,0.4,-0.6
COc1cc2c(cc1OC)CN(CCC(c1ccccc1)c1ccccc1)CC2,-5.6,-2.8,-0.6,-0.5
Cc1ccc(CC(=O)N2CC(=O)Nc3ccccc32)c(C)c1,34.2*,-11.7,-1.3,-0.2
CN1CCN(Cc2cc([N+](=O)[O-])c3cccnc3c2O)CC1,7.5,76.0*,0.3,-0.1
Cc1ccc(-c2nnc(Cn3c(C)nc4ccccc43)o2)cc1,57.8*,-15.8,-0.7,-0.1
Oc1ccc(CCNc2ccnc(Nc3ccc(C(F)(F)F)cc3)n2)cc1,1.2,-7.3,2.0,-0.2
O=C1CCCN1CCCNc1nc(Nc2cnccn2)nc2c1ncn2CCN1CCCC1=O,6.4,3.3,-0.2,0.0
Fc1cccc(Nc2nc(NCC3CCCO3)c3ccccc3n2)c1 (stereo unspecified),44.6*,-20.9,4.6,0.1
Cc1cc(-c2ccc(NC(=O)[C@H]3COc4ccccc4O3)cc2)ccn1,75.0*,22.6,0.5,0.0
CC(C)C(=O)NCC1CCC2(CCN(Cc3ccc4nsnc4c3)CC2)O1 (stereo unspecified),7.0,5.7,-0.4,-0.1
Oc1ccc(CNc2cccc(Br)c2)c2cccnc12,0.5,26.9,-1.1,-1.0
O=C(N/N=C/c1cc([N+](=O)[O-])ccc1O)N/N=C/c1cc([N+](=O)[O-])ccc1O,-0.1,-0.7,0.9,-0.5
CC1=CC(C(F)(F)F)(C(F)(F)F)C(C#N)=C(N)N1c1ccc(C(F)(F)F)cc1,-0.7,-1.3,1.2,0.0
CCCn1c(C(O)c2cccc3ccccc23)nc2ccccc21 (stereo unspecified),-12.8,2.3,-0.2,-0.3
COc1cccc(C2=CC(c3cc(Br)ccc3F)n3ncnc3N2)c1 (stereo unspecified),47.1*,1.0,0.2,0.0
C=CCNC(=O)C/C(C)=N/NC(=O)c1ccc([N+](=O)[O-])cc1,-13.9,7.4,0.5,0.0
CC(NS(=O)(=O)c1ccc(Cl)cc1)C(N)=O (stereo unspecified),2.7,4.6,-1.6,0.1
SMILES,TEAD-YAP inh,MITF primary,GPR151 ag,FBW7 activator
COc1cc(Nc2nc(Nc3ccc(N4CCOCC4)cc3)nc3c2ncn3C(C)C)cc(OC)c1OC,4.1,5.2,0.3,-0.1
Cc1nn(C)c(C)c1-c1nc(NCCN2CCOCC2)c2ncn(-c3ccccc3)c2n1,20.8,18.1,-0.4,0.0
c1ccc2[nH]c(CNc3nc(N4CCN(Cc5ccc6c(c5)OCO6)CC4)nc4c3ncn4-c3ccsc3)nc2c1,84.7*,-2.9,-0.2,-0.1
COc1cc(/C=C2\SC(N3CCCCC3)=NC2=O)ccc1O,49.9*,1.4,0.8,-0.1
CCOc1ccc(-n2cc(-c3ccccc3)c3c(NCc4ccc5c(c4)OCO5)ncnc32)cc1,-0.2,5.0,0.8,-0.1
Cc1ccc(C)c(CSc2nc3[nH]ncc3c(=O)[nH]2)c1,36.7*,9.9,1.4,0.2
CC(C)NC(=O)c1sc2nc(N)c(C#N)cc2c1N,-15.7,-11.7,-0.7,-0.8
Cc1cccc(C(=O)Nc2ccc(C(=O)N/N=C/c3ccc([N+](=O)[O-])s3)cc2)c1,-5.8,10.3,-0.5,0.1
COc1ccc(CC(=O)c2ccc(O)cc2O)cc1,34.1*!,-4.0,0.3,-0.1
Cc1ccc2nc(-c3ccc(OC(=O)c4cccc(I)c4)cc3)sc2c1,84.4*,-4.5,-1.8,-0.2
Clc1ccccc1-c1cnn2c(NCCc3cccnc3)ccnc12,65.3*,-1.7,2.2,0.0
O=C(CC(=O)N/N=C/c1cccc([N+](=O)[O-])c1)N/N=C/c1cccc([N+](=O)[O-])c1,17.2,7.5,-0.1,-0.4
Cc1ccc(N(CCC(N)=O)C(=O)CCl)cc1,76.0*,-1.2,-0.1,-0.4
CC(=O)c1c(C)[nH]c(C(=O)OCC(=O)Nc2ccc(C)c(Cl)c2)c1C,9.1,4.2,1.6,-0.1
COc1ccccc1NC(c1cccnc1)c1ccc2cccnc2c1O (stereo unspecified),3.3,76.3*,-0.5,-2.0
C#CCNc1c(C(C)=O)nnn1-c1ccc(F)cc1,-33.3,-2.8,1.0,0.1
CCOC(=O)c1c(NC(=O)c2ccccc2C)sc(C(=O)Nc2cccc(Cl)c2C)c1C,0.3,-6.3,-0.3,0.0
Cc1ccc(S(=O)(=O)Nc2cc(SCC(=O)O)c(O)c3ccccc23)c(C)c1,-18.6,11.8,-1.2,-0.3
COCC(C)n1c(C)cc(C(=O)COC(=O)c2c(OC)cccc2OC)c1C (stereo unspecified),21.6,9.8,-1.6,-0.1
Cc1ccc(Nc2nc(CSc3nnc(N)s3)cs2)cc1,43.9*,6.7,0.0,-0.1
COc1ccccc1C1CC(=O)c2c(ccc3ccccc23)N1 (stereo unspecified),61.2*,3.5,0.0,0.0
CN(C(=O)c1ccccn1)c1nnc(C2CCCO2)s1 (stereo unspecified),-19.3,7.1,-0.5,-0.1
O=C1CCCN1CCCNc1nc(N2CCN(c3ccccn3)CC2)nc2c1ncn2-c1ccccc1,55.7*,-12.9,-1.3,0.0
Cc1ccc(NC(=O)CC2c3ccccc3Oc3ccccc32)nc1,52.2*,15.4,-0.3,0.3
COc1ccc(C(=O)/C=C2\NCCNC2=O)cc1,-3.1,-12.7,-0.7,-0.1
SMILES,TEAD-YAP inh,MITF primary,GPR151 ag,FBW7 activator
CC1=NN(c2ccccc2)C(=O)C1N=Nc1cccc(O)c1 (stereo unspecified),48.7*,26.4,-0.9,-0.7
CCCCCNc1nc(-c2ccco2)c2c(c1C#N)CCCC2,-2.0,-5.0,0.5,0.1
O=C(COC(=O)c1ccc(CO)cc1)NC1CCCCCCC1,0.6,-0.9,-0.4,-0.1
C[C@H](c1ccccc1)n1c(=O)[nH]c2ncc(-c3ccc(C(=O)N4CCN(C)CC4)cc3)nc21,4.8,1.1,-1.6,0.0
Cn1c(-c2ccccc2)c(C(C[N+](=O)[O-])c2ccc(C(F)(F)F)cc2)c2ccccc21 (stereo unspecified),-7.0,-1.6,-0.9,-0.1
COc1ccccc1C(=O)Nc1ccc2c(c1)C(=O)Nc1cc(Cl)ccc1O2,6.8,-0.9,0.2,0.0
CCOc1ccccc1/C=N/N=C1\NC(=O)C(CC(=O)Nc2ccccc2)S1 (stereo unspecified),2.0,16.9,-0.9,0.5

# Screening data from PubChem.
